SMILES strings stand for the structures. The whole screen tested about 310,000 compounds, of which about 14,000 (4.5%) showed an effect of 50% or more. Effects have a minus sign here. The sample as a whole holds a higher share of strong results than the screen did.
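Further: peak tail current of the secondary pulse compared with the same well before compound.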

For the assay, the target named is human ether-à-go-go-related gene (hERG) potassium channel (human, UniProt Q12809). As to the kind of experiment: primary screen, population patch clamp on CHO cells stably expressing hERG; higher = less effect of the substance.
human ether-à-go-go-related gene (hERG) potassium channel, sequence (Q12809 whole entry, looked up): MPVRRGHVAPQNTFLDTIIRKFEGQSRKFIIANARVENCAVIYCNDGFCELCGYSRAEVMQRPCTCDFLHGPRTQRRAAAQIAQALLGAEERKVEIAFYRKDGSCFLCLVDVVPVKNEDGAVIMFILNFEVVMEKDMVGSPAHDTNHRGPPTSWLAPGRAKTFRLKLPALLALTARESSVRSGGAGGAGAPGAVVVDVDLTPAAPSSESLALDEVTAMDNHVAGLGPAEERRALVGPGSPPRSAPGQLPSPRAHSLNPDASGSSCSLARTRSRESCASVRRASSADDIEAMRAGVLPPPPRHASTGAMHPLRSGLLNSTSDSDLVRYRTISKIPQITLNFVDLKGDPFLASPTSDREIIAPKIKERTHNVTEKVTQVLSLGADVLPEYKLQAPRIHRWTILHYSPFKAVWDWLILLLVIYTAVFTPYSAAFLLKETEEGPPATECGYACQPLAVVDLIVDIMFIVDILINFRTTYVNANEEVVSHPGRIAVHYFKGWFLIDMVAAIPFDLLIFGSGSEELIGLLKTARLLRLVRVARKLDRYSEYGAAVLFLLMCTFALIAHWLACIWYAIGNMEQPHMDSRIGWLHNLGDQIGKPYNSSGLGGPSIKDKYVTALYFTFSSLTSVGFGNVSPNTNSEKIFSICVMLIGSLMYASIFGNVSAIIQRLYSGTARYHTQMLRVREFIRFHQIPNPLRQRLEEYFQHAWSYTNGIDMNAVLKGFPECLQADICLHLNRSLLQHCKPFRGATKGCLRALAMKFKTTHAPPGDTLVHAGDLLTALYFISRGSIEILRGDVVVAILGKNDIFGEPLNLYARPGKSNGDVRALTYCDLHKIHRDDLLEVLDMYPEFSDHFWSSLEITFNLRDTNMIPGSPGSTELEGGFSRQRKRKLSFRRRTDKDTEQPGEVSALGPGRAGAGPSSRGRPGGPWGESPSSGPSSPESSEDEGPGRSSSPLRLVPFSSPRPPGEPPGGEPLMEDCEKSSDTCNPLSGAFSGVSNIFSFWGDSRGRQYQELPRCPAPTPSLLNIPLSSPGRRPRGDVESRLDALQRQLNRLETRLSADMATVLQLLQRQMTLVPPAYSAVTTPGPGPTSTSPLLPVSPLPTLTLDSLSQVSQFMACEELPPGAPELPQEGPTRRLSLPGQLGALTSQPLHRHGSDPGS
With `CC(C)N1CCN(Cc2ccc(Oc3ncccn3)cc2)CC1CCO` (centres unmarked), the “hERG current change (%, negative = inhibition) at 10uM” value is listed as 10.9%.
Regarding `O=C(C1=C[C@H](c2ccc(Br)cc2)C[C@H](OCc2ccc(CO)cc2)O1)N1CCN(Cc2ccc3c(c2)OCO3)CC1`, the “hERG current change (%, negative = inhibition) at 10uM” value is listed as -19.8%.
On to `O=C(CN1C(=O)c2cccc3cccc1c23)N1CCN(c2ccc(F)cc2)CC1`, for which the “hERG current change (%, negative = inhibition) at 10uM” value is 9.69%.
Regarding `Cc1nnc(SCC2=C(C(=O)O)N3C(=O)C(NC(=O)Cn4ncc(Cl)c4C)C3SC2)s1` (centres unmarked), the “hERG current change (%, negative = inhibition) at 10uM” value came to 26.9%.
`Cc1ccc2nc(SCC(=O)Nc3ccc(F)c([N+](=O)[O-])c3)[nH]c2c1`: the “hERG current change (%, negative = inhibition) at 10uM” value was found to be -2.06%.
As to `CCC(C)C(=O)Nc1nnc(SCC(=O)Nc2ccccc2F)s1` (centres unmarked), the “hERG current change (%, negative = inhibition) at 10uM” value is reported as 10.1%.
On to `O=S(=O)(NCC1CCN(S(=O)(=O)c2ccccc2)CC1)c1ccccc1`, for which the “hERG current change (%, negative = inhibition) at 10uM” value is -9.78%.
Turning to `C=C1CCN([C@H](C(=O)NCc2ccccc2)C(C)C)S(=O)(=O)c2ccccc21`, the “hERG current change (%, negative = inhibition) at 10uM” value is listed as 3.33%.
Take `O=C1c2ccc(Oc3ccc4c(c3)C(=O)N(CCCO)C4=O)cc2C(=O)N1CCCO`: the “hERG current change (%, negative = inhibition) at 10uM” value is given as -1.78%.
Consider `CC(C)c1csc(CN2CCC(CO)(Cc3cccc(F)c3)CC2)n1`, for which the “hERG current change (%, negative = inhibition) at 10uM” value is -17.3%.
For the molecule `CCOc1c(Cl)cc(/C=C/C(=O)N(CC)CC(=O)NCc2cccs2)cc1OC`, the “hERG current change (%, negative = inhibition) at 10uM” value was -55.4%.
As for `Cc1ccc(-c2cc3nc(-c4ccc(Br)cc4)cc(N)n3n2)cc1`, the “hERG current change (%, negative = inhibition) at 10uM” value is recorded as -8.51%.
The value for `CC1CN(CCc2ccccc2)c2nc3c(c(=O)n(CC(N)=O)c(=O)n3C)n2C1` (centres unmarked) was 2.53%; that for `O=C(N/N=C/c1ccc[nH]1)c1ccccc1OCc1ccccc1Cl` was -25.5%.
The value for `COc1ccc(NC(=O)Nc2cccc(Cl)c2Cl)c(OC)n1` was 3.16%; that for `COc1ccc(-c2csc(N3CCC(c4ccccc4)CC3)n2)cc1` was 23.2%.
Take `CNC(=S)N1CCN(c2ccc([N+](=O)[O-])cc2)CC1`: the “hERG current change (%, negative = inhibition) at 10uM” value is -65.1%.
Regarding `CCOC(=O)c1cccc(NC(=O)c2cc3ccccc3o2)c1`, the “hERG current change (%, negative = inhibition) at 10uM” value was 1.39%.
The value for `Cc1ccc(C(=O)Nc2nc(N)n(-c3ccccc3)n2)cc1` was -0.817%; that for `O=S(=O)(Nc1ccc(O)cc1)c1cccc2cccnc12` was 10.2%.
Regarding `CC(C)n1c(N2CCN(C(=O)Nc3ccccc3)CC2)nc2ccccc21`, the “hERG current change (%, negative = inhibition) at 10uM” value amounted to -14.6%.
In the case of `CCOc1cccc2sc(N(CCCN(C)C)C(=O)c3ccc(S(=O)(=O)N4CCc5ccccc5C4)cc3)nc12.Cl`, the “hERG current change (%, negative = inhibition) at 10uM” value was 13.7%.
Turning to `Cc1ccc(/C=C2\SC(=S)N(CCCC(=O)Nc3nccs3)C2=O)cc1`, the “hERG current change (%, negative = inhibition) at 10uM” value amounted to 15.7%.
`CC(=O)N1CCN(c2ccccc2NC(=O)COc2ccccc2C)CC1`: the “hERG current change (%, negative = inhibition) at 10uM” value was -14%.
Take `CCOC(=O)c1cc2c(=O)n3ccccc3nc2n(C(C)C)c1=NC(=O)c1ccco1`: the “hERG current change (%, negative = inhibition) at 10uM” value is given as -56.8%.
As to `CC(CCc1ccccc1)NCc1ccc(Cl)cc1Cl.O=C(O)C(=O)O` (centres unmarked), the “hERG current change (%, negative = inhibition) at 10uM” value is recorded as -31.5%.
Consider `COc1ccc(-c2nnc(SCc3nnc(-c4ccccc4)o3)n2-c2ccccc2)cc1`, for which the “hERG current change (%, negative = inhibition) at 10uM” value is recorded as -9.78%.
Regarding `O=S(=O)(Nc1ccc2c(c1)nc1n2CCN(Cc2ccccc2)C1)c1ccc(F)cc1`, the “hERG current change (%, negative = inhibition) at 10uM” value is -50.4%.
With `CC1(C)C2CC=C(/C=N/NC(=O)c3ccccc3Br)C1C2` (centres unmarked), the “hERG current change (%, negative = inhibition) at 10uM” value was -2.58%.
In the case of `COc1cc2c(cc1OC)CN(c1ccc([N+](=O)[O-])c(C(F)(F)F)c1)CC2`, the “hERG current change (%, negative = inhibition) at 10uM” value is given as -8.39%.
`CCc1ccc(N2CCN(CCNC(=O)Nc3ccccc3)CC2)cc1`: the “hERG current change (%, negative = inhibition) at 10uM” value is given as -21.1%.
Take `Cc1ccc(Cn2c(SCC(=O)N(C)C3CCS(=O)(=O)C3)nc3ccccc3c2=O)cc1` (centres unmarked): the “hERG current change (%, negative = inhibition) at 10uM” value was -60.8%.
The value for `CCN1CCN(Cc2ccc(OCc3ccccc3)c(OC)c2)CC1` was -17.7%; that for `CCNc1nc(NCC)nc(N/N=C/c2ccccc2)n1` was 4.81%; that for `COc1ccc(C(=O)Oc2c(C)occc2=O)cc1OC` was 9.93%.
Regarding `Nc1c2c(nc3ccccc13)CSCC2`, the “hERG current change (%, negative = inhibition) at 10uM” value is recorded as -57.3%.
The value for `Cl.OCCN(CCO)CC(O)CN1c2ccccc2Sc2ccccc21` (centres unmarked) was -12.9%; that for `CCN1CCN(C(=O)CN(c2ccc(F)cc2)S(=O)(=O)c2ccc(OC)c(OC)c2)CC1` was -66.8%; that for `CCOC(=O)C1CCN(Cc2ccc(-c3ccccc3)cc2)CC1` was -28.8%.
As to `CCC(C)(C)NC(=O)C(OC(=O)c1ccco1)c1ccccc1F` (centres unmarked), the “hERG current change (%, negative = inhibition) at 10uM” value is recorded as 13.4%.
The value for `O=C(NCc1ccccc1CN1CCCC1)c1ccc(OCc2cscn2)cc1` was -30%; that for `O=C1OCCN/C1=C\C(=O)c1ccc(Cl)cc1` was 14.5%.
In the case of `CN(C)c1ccc(/C=C2\C(=N)N3N=C(CC(=O)N4CCCC4)SC3=NC2=O)cc1Br`, the “hERG current change (%, negative = inhibition) at 10uM” value turned out to be 4.09%.
Consider `Cc1cccc(-c2c3c(=O)n(C)c(=O)n(C)c3cn2-c2ccccc2O)c1`, for which the “hERG current change (%, negative = inhibition) at 10uM” value is 1.06%.
As to `CCOc1ccc(NC(=O)CN(C)C(=O)c2ccc(NC3CC3)c([N+](=O)[O-])c2)cc1OCC`, the “hERG current change (%, negative = inhibition) at 10uM” value is -59%.
For the molecule `O=C(CN1CCN(c2ncc(C(F)(F)F)cc2Cl)CC1)N1CCN(c2ncc(C(F)(F)F)cc2Cl)CC1`, the “hERG current change (%, negative = inhibition) at 10uM” value worked out at 11.7%.
The value for `COc1cc(C(=O)Nc2ccc3c(c2)OCO3)ccc1-n1cnnn1` was -15.6%.

Source of the values: publication PMC4336329 (PLoS ONE, 2015).
